Screening data from PubChem.
gsp antagonist: gsp mutant antagonism. gsp-mutant cells, cAMP HTRF, 30 min. Potency, µM (titrated, usually from 76.9 µM), hits mostly inhibitors. hit rate 0.4% among 340,000. AID 624288; calls by dose curve; cell line not stated here;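 also: intracellular cAMP measured with PDE inhibitor Ro 20-1724 present during compound exposure; nearly all actives have a fitted effect of over 65% in size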
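HTRF cAMP measurement after 30 min RT detection following 30 min, 37C compound treatment alongside […] (added as 300 uM solution) in G418-selected cells seeded at 2000/well and grown 16–24 h.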
MmCpn inh: M. maripaludis TRiC chaperonin inhibition. purified Mm-Cpn ATPase, ADP Transcreener TR-FRET. Potency, µM (doses to about 76.9 µM), actives largely listed as inhibitors. hit rate 0.031% among 330,000. AID 504842; active = well fitted inhibition curve with a large enough effect; inconclusive = small, poorly fitted or top-dose-only effect; also: nearly all actives have a fitted effect of over 80% in size
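25 nM Mm-CPN + cpd, 10 min 37°C; + 10 uM ATP, 30 min 37°C; buffer 30 mM Tris pH 7.4, 100 mM KCl, 5 mM MgCl2, 1 mM DTT; Transcreener ADP HTRF detection 30 min RT.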
CCT modulator: cytosolic chaperonin activity modulation. purified chaperonin ATPase assay, HTRF ADP detection, 30 min. activity change, % (test concentration not listed), hits read low. hit rate 0.3% among 360,000; in the data active = activity change below about -30%
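First, chaperonin was dispensed at 40 nM or 20 nM final depending on batch activity. Next, compounds were pinned at 76 uM and ATP added at 10 uM. After 30 min at 37 °C, ADP detection reagents ran 30 min at ambient temperature.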
uPA generation: blocks generation of uPA at the cell surface; cell surface uPA generation assay, qHTS; Potency, µM (top dose mostly 38.3 µM), most hits filed as inhibitors; hit rate 0.31% among 330,000; AID 540303; active = well fitted inhibition curve with a large enough effect; inconclusive = small, poorly fitted or top-dose-only effect; inactive = no such curve, though single readings can be large or run the other way; tested in mouse RAW 264.7 cells; also: nearly all actives have a fitted effect of over 55% in size
gsp ag: agonists of gsp mutant (McCune-Albright syndrome). gsp mutant cells, cAMP HTRF, 30 min. Potency, µM (top dose mostly 76.9 µM), most hits filed as activators. hit rate 0.13% among 340,000; active = well fitted activation curve with a large enough effect; inconclusive = small, poorly fitted or top-dose-only effect, or another doubt; inactive = no such curve, though single readings can be large or run the other way; cell line not stated here;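 also: phosphodiesterase inhibitor Ro 20-1724 added with compounds to block cAMP breakdown; nearly all actives have a fitted effect of over 60% in size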
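Cells in DMEM/10% FBS with G418 were pretreated with compounds in DMSO plus […] (300 uM stock) for 30 min at 37C. cAMP was measured by HTRF (cAMP-d2 plus anti-cAMP antibody-K) after 30 min at room temperature.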
TSHR antag: antagonists of human thyroid stimulating hormone receptor. P16473. activity change, negative = inhibition, % at 11.5 µM. TSHR-expressing cells, TSH-stimulated cAMP HTRF, 2 h; active compounds read low. hit rate 0.2% among 330,000;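 active = activity change below a set negative limit, meaning inhibition stronger than a set level, cut at about -70% in these data; inconclusive = activity change between two set negative limits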
Target sequence (P16473 whole entry, looked up): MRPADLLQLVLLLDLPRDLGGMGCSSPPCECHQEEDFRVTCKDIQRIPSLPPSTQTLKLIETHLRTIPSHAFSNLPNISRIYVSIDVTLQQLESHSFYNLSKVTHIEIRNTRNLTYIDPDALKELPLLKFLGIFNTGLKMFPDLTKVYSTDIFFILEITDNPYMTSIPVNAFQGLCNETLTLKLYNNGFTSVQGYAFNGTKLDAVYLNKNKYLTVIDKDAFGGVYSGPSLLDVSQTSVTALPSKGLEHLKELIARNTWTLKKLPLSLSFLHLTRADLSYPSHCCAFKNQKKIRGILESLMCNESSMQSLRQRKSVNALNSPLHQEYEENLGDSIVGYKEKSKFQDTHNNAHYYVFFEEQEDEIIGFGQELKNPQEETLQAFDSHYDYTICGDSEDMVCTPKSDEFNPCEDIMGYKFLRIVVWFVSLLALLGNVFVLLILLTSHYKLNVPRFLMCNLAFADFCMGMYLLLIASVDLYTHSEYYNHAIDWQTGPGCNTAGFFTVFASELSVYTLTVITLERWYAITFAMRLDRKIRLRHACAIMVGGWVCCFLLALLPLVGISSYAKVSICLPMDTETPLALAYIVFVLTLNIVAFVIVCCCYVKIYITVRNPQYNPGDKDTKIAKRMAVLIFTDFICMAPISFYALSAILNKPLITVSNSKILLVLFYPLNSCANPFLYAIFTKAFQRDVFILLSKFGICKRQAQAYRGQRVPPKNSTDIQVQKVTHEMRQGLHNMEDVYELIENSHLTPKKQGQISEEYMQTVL
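Inhibition of cAMP made by TSHR-expressing cells under TSH stimulation (4nM final, EC80; 2 h, 37 deg C) is quantified with a one-step lysis HTRF kit, anti-cAMP cryptate versus cAMP-d2.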
Of the large screens only hits and unclear results are named; the others gave an inactive call. Hits are enriched below; roughly 1.2% of the tested compounds scored in any of these assays.

O=C(CSc1nc2ccsc2c(=O)n1CC1CCC(C(=O)O)CC1)c1ccc(Cl)cc1 (centres undefined)	gsp antagonist 22µM (no result: uPA generation)
Cc1cccc(NC(=O)CN(C)S(=O)(=O)c2cnc[nH]2)c1	none
Cc1ccc(C(=O)NCCNc2ncc(C(F)(F)F)cc2Cl)cc1[N+](=O)[O-]	TSHR antag -113
O=C(COc1ccc2ccccc2c1Br)Nc1ccncc1	gsp ag inconclusive
COCCNC(=O)c1cccc(S(=O)(=O)N2CC3(C)CC2CC(C)(C)C3)c1 (centres undefined)	uPA generation 3.98µM
CC(C)c1ccc(C(=O)N(c2ccccn2)C(C)c2ccco2)cc1 (centres undefined)	none
CN(Cc1ccccc1)C(=S)Nc1ccc(OC(F)F)cc1	none
CCC(C(=O)Nc1cc(F)ccc1F)n1nc(C)c2c(C)n(-c3ccc(C)cc3)nc2c1=O (centres undefined)	gsp antagonist inconclusive, uPA generation inconclusive
COc1ccc2[nH]cc(C(=O)CN3CCCCC3C)c2c1 (centres undefined)	none (no result: gsp antagonist, CCT modulator, uPA generation, gsp ag)
O=[N+]([O-])c1ccc(CN2CCC(Cc3ccccc3)CC2)cc1	none
CCCCN1C(=O)CC(Sc2ncccc2C(=O)O)C1=O (centres undefined)	gsp ag inconclusive
CCN(Cc1ccccc1)S(=O)(=O)c1ccc(C(=O)Nc2nnc(C3CC3)o2)cc1	uPA generation 3.5µM
Cc1c(CC(=O)Nc2ccc(Cl)cc2)sc2ccc(Cl)cc12	none
CCN(CC)C(=O)CSc1nc(C)cc(-c2cccs2)c1C#N	CCT modulator -34
COc1ccccc1C(=O)Nc1cccnc1	none
Nc1cc(C(F)(F)F)ccc1NCCc1ccccn1	CCT modulator -107.3
CN(Cc1cccc(F)c1)C(=O)C(c1ccccc1)c1ccccc1	none
CCn1cc([N+](=O)[O-])c(C(=O)N2N=C(c3cccc4ccccc34)CC2c2ccccc2O)n1 (centres undefined)	gsp antagonist 28.2µM
CCOc1ccccc1NC(=O)C(NCCc1ccc(OC)cc1)c1ccccc1 (centres undefined)	gsp antagonist inconclusive, TSHR antag -73.2
O=C1c2cccnc2C(=O)N1Cc1ccc(S(=O)(=O)N2CCN(c3ccc(Cl)cc3)CC2)cc1	TSHR antag -135
O=C(Nc1ccccc1-c1nc2ccccc2s1)c1ccco1	gsp ag 25µM
COc1cccc(-c2nnc(NC(=O)c3ccc(S(=O)(=O)N4CC(C)OC(C)C4)cc3)o2)c1 (centres undefined)	gsp antagonist 35µM
CCOc1ccc(/C=C2\SC(=S)N(CCCC(=O)NCCCN3CCOCC3)C2=O)cc1	CCT modulator -38
O=C(Cn1ncc2c3ccccc3n(Cc3ccccc3)c2c1=O)NCCN1CCOCC1	CCT modulator -34.1
COc1ccccc1OCC(=O)c1[nH]c(C)c(C(C)=O)c1C	gsp antagonist 25µM
COc1ccc(OCC(=O)Nc2c(Cl)ccc3nsnc23)cc1	none
Brc1cc2c(cc1Br)OCCOCCOCCOCCO2	none
O=C1CSc2ccc(S(=O)(=O)NCc3ccc(F)cc3)cc2N1	none
O=c1c2[nH]c3ccc(F)cc3c2ncn1CCN1CCOCC1	none
O=C(Cn1ncc2c3ccccc3n(Cc3ccccc3)c2c1=O)NCCCN1CCCC1	none
CC1=C(C(=O)OCc2ccc3c(c2)OCO3)C(c2ccccc2OCc2ccccc2)NC(=O)N1 (centres undefined)	none
CCOCCn1c(SCC)nc2c1c(=O)[nH]c(=O)n2C	none
Cc1ccc(/C=C/C(=O)NC(=S)Nc2ccc(S(=O)(=O)Nc3cc(C)on3)cc2)cc1	gsp antagonist 35µM
O=C1NC2(CCCCCC2)C(=O)N1Cc1c(F)cccc1Cl	none
CCCN1CCC(=O)N(CCSc2ccc(OC)cc2)CC1	uPA generation inconclusive (no result: gsp ag)
CCOC(=O)c1c(NC(=O)CSc2nnc(-c3ccco3)o2)sc(C(C)=O)c1C	CCT modulator -59.8 (no result: MmCpn inh, TSHR antag)
COc1cc(C)ccc1OCC(=O)OCC(=O)c1[nH]c(C)c(C(C)=O)c1C	none
O=c1nc(SCc2c(F)cccc2Cl)nc(-c2ccccc2)[nH]1	CCT modulator -31
C[C@@H]1ON(C)[C@H]2C[C@H]3c4[nH]c5ccc(-c6ccc7c(c6)OCO7)cc5c4CCN3C[C@@H]12	CCT modulator -73 (no result: gsp antagonist, MmCpn inh, uPA generation, TSHR antag)
CC(=O)c1ccc(Nc2nc(=O)c3cccnc3s2)cc1	gsp ag 10µM (no result: MmCpn inh, TSHR antag)
C=CCn1c(C)cc(/C([O-])=C(/C(=S)Nc2ccc(OC(F)F)cc2)[n+]2ccc(N(C)C)cc2)c1C	none (no result: gsp antagonist)
COc1ccc(-c2nnc(NC(=O)c3ccc4c(c3)OCCO4)o2)cc1	TSHR antag -95
CCN1C(=O)CS/C1=N\S(=O)(=O)c1ccc(Cl)cc1	none
O=C(/C=C/c1ccccc1)Nc1ccc(Br)cn1	uPA generation 1.6µM
CCOc1ccc(C(=O)NCC(=O)NNC(=O)c2cc(C)oc2C)cc1OCC	uPA generation inconclusive
CCN(CC(=O)NC(C)(C)C)C(=O)c1cccc(S(=O)(=O)N2CC3(C)CC2CC(C)(C)C3)c1 (centres undefined)	none (no result: gsp antagonist, MmCpn inh, uPA generation, TSHR antag)
O=C(CC(=O)c1ccccc1O)c1ccc(F)cc1	gsp antagonist 39.8µM, gsp ag inconclusive
CCCNC(=O)CCc1cc(C(C)(C)C)c(O)c(C(C)(C)C)c1	uPA generation 11µM
Cc1cc(C)c(S(=O)(=O)N2CCN(C(=O)c3c(C)nn(-c4ccccc4)c3Cl)CC2)c(C)c1	gsp antagonist 25µM (no result: MmCpn inh, TSHR antag)
CCN(C[C@H]1N[C@@](C)(C(=O)OC)[C@H]2C(=O)N(C)C(=O)[C@@H]12)C(=O)COC	none (no result: gsp ag)
Cc1ccc(NC(=O)N2CCCC(C(=O)O)C2)cc1 (centres undefined)	CCT modulator -43
O=C(CCS(=O)(=O)c1ccc(F)cc1)Nc1nnc(-c2cccs2)o1	uPA generation 10µM, gsp ag inconclusive
CN(CC(=O)Nc1cccc(F)c1)C(=O)c1ccc(C2SCCS2)cc1	none
Cc1ccc2[nH]c(=S)cc(C)c2c1	none
O=C(c1ccc(Br)o1)N(c1ccc(Br)cc1)C1C=CS(=O)(=O)C1 (centres undefined)	none
COc1ccc(OC)c(NC(=O)CN2CCC(C(=O)c3ccc(C)cc3)CC2)c1	gsp antagonist 28µM (no result: uPA generation)
Cc1ccc(S(=O)(=O)N2CCCCC2CCNC(=O)C(=O)NCCc2ccco2)cc1 (centres undefined)	uPA generation 1µM
O=C(COC(=O)CC1CC2CCC1C2)Nc1ccc(F)cc1 (centres undefined)	gsp ag inconclusive
CCc1cccc(NC(=O)C2CCCN(S(=O)(=O)c3c(C)[nH]c(=O)[nH]c3=O)C2)c1 (centres undefined)	CCT modulator -41 (no result: MmCpn inh, TSHR antag)
